# Data: ChEMBL document CHEMBL1157539, “Thousands of chemical starting points for antimalarial lead identification” (Nature, 2010)
# Tested on: Plasmodium falciparum
# Test: GSK_TCMDC: Inhibition of Plasmodium falciparum Dd2 in whole red blood cells, using parasite LDH activity as an index of growth. Test compounds present at 2uM
# Type: functional
row,SMILES,Inhibition [%]
1,Cl.Clc1cccnc1N1CCN(c2ncccc2Cl)CC1,0
2,COCn1ncc2cc(-c3cccc(NC(=O)c4csc(NC(C)=O)n4)c3)ccc21,68
3,Cl.N#Cc1ccc(-c2ccc3nc(N4CCCN(C5CCC5)CC4)ccc3c2)cc1,14
4,Cc1ccc2c(OCCN3CCC(Cc4cc5c(cc4F)OCC(=O)N5)CC3)cc(F)cc2n1.Cl,71
5,CS(=O)(=O)NCCCNCc1cccc(-c2cccc(-c3nc4cc(F)ccc4[nH]3)c2)c1.O=C(O)C(F)(F)F,5
6,COCCn1c(SC(C)C(=O)Nc2cc(C(F)(F)F)ccc2Cl)nc2ccccc2c1=O (stereo not given),95
7,Cl.N=C(N)c1ccc(-c2cc3ccc(C(=N)N)cc3[nH]2)cc1,99
8,c1ccc2cc3c(NCCN4CCOCC4)ccnc3cc2c1,98
9,COc1ccc(OC)c(Cc2cnc3nc(N)[nH]c(=O)c3c2C)c1,4
10,CS(=O)(=O)c1ccccc1CNC(=O)c1cccc(-c2ccc(-c3nc4cc(C(F)(F)F)ccc4[nH]3)cc2)c1,7
11,Nc1ccc2[nH]cc(C3CCN(CCC4CCN(C(=O)/C=C/c5ccc(Cl)c(Cl)c5)CC4)CC3)c2n1,78
12,CN(C)CCOc1ccnc2ccc(NC(=O)Cc3ccc(-c4ccncc4)c4ccccc34)cc12,100
13,CC(CN1CCN(C)CC1)C(=O)Nc1cccc(-c2ccc(-c3nc4cc(F)ccc4[nH]3)cc2)c1 (stereo not given),98
14,CN1CCC(NCc2ccc(-c3ccc(S(=O)(=O)NCc4ccccc4)cc3)cc2)CC1.O=C(O)C(F)(F)F,51
15,COc1ccc(C2CCN(CCN3CCC(NC(=O)c4cccc(-c5ccncc5)c4)CC3)CC2)c(OC)c1,24
16,CN1CCN(c2ccnc3ccc(NC(=O)Cc4ccc(-c5ccncc5)c5ccccc45)cc23)CC1,100
17,CN(CCN)Cc1cccc(-c2cccc(-c3nc4cc(F)ccc4[nH]3)c2)c1.O=C(O)C(F)(F)F,19
18,CCCCCc1cnc2nc(N)nc(N)c2c1C.Cl,23
19,OC(CN(Cc1ccccc1)Cc1ccccc1)Cn1c2ccc(Cl)cc2c2cc(Cl)ccc21 (stereo not given),95
20,COc1ccc2nccc(N/N=C/c3ccccc3[N+](=O)[O-])c2c1,100

row,SMILES,Inhibition [%]
1,Cc1n[nH]c2ccc(-c3cc(OC[C@@H](N)Cc4ccccc4)cnc3-c3ccc(OCc4cccc(F)c4)cc3)cc12.O=C(O)C(F)(F)F,59
2,CC1CN(Cc2cccc(-c3ccc(-c4nc5cc(F)ccc5[nH]4)cc3)c2)CC(C)O1.O=C(O)C(F)(F)F (stereo not given),88
3,CS(=O)(=O)Nc1cccc(-c2cnc3[nH]cc(-c4ccc(CCC(=O)O)cc4)c3c2)c1,78
4,O=C(CC1CCCC1)Nc1ccc2c(c1)CCC2,0
5,O=C(Nc1ccc(-c2ccc(-c3nc4cc(C(F)(F)F)ccc4[nH]3)s2)cc1)c1ccoc1,54
6,COc1cc2nc(N3CCC(CNC(=O)c4ccc(-c5ccc(O)cc5)cc4)CC3)nc(N)c2cc1OC.O=C(O)C(F)(F)F,78
7,Cl.O=C(/C=C/c1cccc(Cl)c1)Nc1ccc2nc(CN3CCCC3)ccc2c1,42
8,OC(CNCc1ccccc1OCc1ccccc1)c1cccc(I)c1 (stereo not given),100
9,COC(=O)CCCCOc1cc(Cc2cnc(N)nc2N)cc(OC)c1OC,0
10,Cc1ccc2nc(C)cc(N/N=C/c3ccccc3[N+](=O)[O-])c2c1,100
11,CCCCCCOc1ccc(C(=O)NCCC2CCN(CCCCCNC(=O)C=Cc3ccc(Cl)c(Cl)c3)CC2)cc1,10
12,CC(C)c1ccc(NC(=O)c2cccc(CN3CCCN(CC4CCCCC4)CC3)c2)cc1.O=C(O)C(F)(F)F,59
13,Cc1cccc2nc(-c3ccc(-c4ccc(NC(=O)NC5CC5c5ccccc5)cc4)cc3)[nH]c12 (stereo not given),3
14,O=C(NCCc1ccc(Cl)c(Cl)c1)[C@@H]1CCCN1C(=O)c1ccc(O)c(-c2cccc(C(F)(F)F)c2)c1,82
15,CN1CCC(N2CCC(Oc3cccc(C(=O)NCCCC4CCCC4)c3)CC2)CC1,48
16,CN(Cc1cccc(F)c1)C1CCN(c2cc(NC(=O)c3ccc(F)cc3)ccn2)CC1.O=C(O)C(F)(F)F,36
17,c1ccc(Oc2ccc(Nc3ccnc4cc(-c5ccc(CNCCN6CCOCC6)o5)ccc34)cc2)nc1,100
18,CCN(CC)CCNC(=O)c1ccc(NC(=O)c2cc3c(C)nn(-c4ccc(Cl)cc4)c3s2)cc1.Cl,78
19,Cl.N=C(N)c1cccc(OCCCOc2cccc(NC(=O)Nc3ccc([N+](=O)[O-])cc3)c2)c1,22
20,CN(C)c1ccc(-c2cscc2C(=O)NC2CCCN(Cc3cccnc3)C2)cc1.O=C(O)C(F)(F)F (stereo not given),70
